# IDE exosite inh: exo-site inhibitors of human IDE, primary screen, biochemical, fluorescence anisotropy, probe displacement; z-score at 20 µM; hit rate 6.3% among 17,000; purified IDE, FL-6b probe fluorescence polarization; stronger effect = lower value; Insulin-degrading enzyme (Homo sapiens), P14735;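 active = z-score of -3 or lower, meaning strong loss of probe binding signal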;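 note: His-tagged human IDE residues 42-1019 made in E. coli with 30 nM FL-6b probe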
# Target sequence (P14735 42-1019 limits assumed): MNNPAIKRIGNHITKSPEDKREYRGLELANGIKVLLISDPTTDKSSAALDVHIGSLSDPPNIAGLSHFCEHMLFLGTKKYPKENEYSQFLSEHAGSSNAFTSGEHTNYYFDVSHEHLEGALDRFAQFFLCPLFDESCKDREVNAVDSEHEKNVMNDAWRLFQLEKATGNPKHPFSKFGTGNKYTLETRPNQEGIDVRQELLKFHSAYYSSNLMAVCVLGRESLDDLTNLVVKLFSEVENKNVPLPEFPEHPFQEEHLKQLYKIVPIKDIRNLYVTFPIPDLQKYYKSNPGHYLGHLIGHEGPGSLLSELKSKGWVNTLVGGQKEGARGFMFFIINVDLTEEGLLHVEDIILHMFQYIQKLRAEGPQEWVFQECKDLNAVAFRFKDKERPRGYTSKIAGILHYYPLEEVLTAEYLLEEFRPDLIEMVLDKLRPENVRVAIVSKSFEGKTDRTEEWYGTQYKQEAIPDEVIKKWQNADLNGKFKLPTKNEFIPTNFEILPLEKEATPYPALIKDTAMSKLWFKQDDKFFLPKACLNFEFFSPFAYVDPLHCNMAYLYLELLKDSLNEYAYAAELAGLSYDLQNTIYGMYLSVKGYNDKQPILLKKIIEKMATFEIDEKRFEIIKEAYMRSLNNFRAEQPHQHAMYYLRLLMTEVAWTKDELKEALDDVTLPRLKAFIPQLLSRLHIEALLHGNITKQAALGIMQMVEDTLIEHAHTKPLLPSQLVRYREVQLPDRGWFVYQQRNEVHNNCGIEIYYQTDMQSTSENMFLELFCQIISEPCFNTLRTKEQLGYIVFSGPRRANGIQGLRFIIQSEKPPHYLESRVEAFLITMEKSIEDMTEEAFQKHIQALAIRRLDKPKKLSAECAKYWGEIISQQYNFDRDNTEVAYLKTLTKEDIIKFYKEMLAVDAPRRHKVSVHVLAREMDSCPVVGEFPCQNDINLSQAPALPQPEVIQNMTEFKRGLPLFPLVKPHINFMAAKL
# Hits are given with their value; - = inactive; ! = a repeat was not active. The sample as a whole holds a higher share of hits than the screen did.
SMILES,IDE exosite inh
CCC(=O)N1CCCCN2[C@@H](CO)[C@@H](c3ccc(-c4ccc(F)cc4)cc3)[C@@H]2C1,-
CCC(=O)N1CCCCN2[C@@H](CO)[C@H](c3ccc(-c4cccc(C#N)c4)cc3)[C@@H]2C1,-
CN(C)C(=O)c1ccc(-c2ccc(C3[C@@H]4CN(Cc5nccs5)C[C@H]3N4)cc2)cc1 (stereo not given in full),-
O=C(CN1CCOCC1)N1CC[C@@H]2[C@H]1c1cc(Br)ccc1N[C@@H]2CO,-
CC(=O)N1[C@H](CN(C)C(=O)c2ccccc2F)[C@@H](c2ccccc2)[C@@H]1CO,-
COc1ccc(C#Cc2ccc([C@@H]3[C@H](CO)N4CCCCN(Cc5ccncc5)C[C@@H]34)cc2)cc1,-
COCCN(C[C@H]1[C@@H](c2ccccc2)[C@H](CO)N1C(C)=O)C(=O)c1ccncc1,-
CC(C)NC(=O)Nc1cccc2c1O[C@@H](CN(C)C(=O)Nc1ccccc1)[C@@H](C)CN([C@@H](C)CO)C2=O,-
COc1ccccc1C#Cc1ccc([C@@H]2[C@H](CO)N3CCCCN(C(=O)C4CCC4)C[C@@H]23)cc1,-11
Cc1cccc(-c2ccc([C@H]3[C@H](CO)N4CCCCN(C(=O)c5cccnc5)C[C@@H]34)cc2)c1,-
CN(C)CC#Cc1ccc([C@@H]2[C@@H](CO)N3CCCCN(C(=O)CN(C)C)C[C@H]23)cc1,-
CCC(=O)N1CCCCN2[C@H](CO)[C@H](c3ccc(/C=C/c4ccccc4)cc3)[C@H]2C1,-3.1
CN(C)C(=O)c1cccc(-c2ccccc2[C@H]2[C@@H](CO)N(C(=O)C3CC3)[C@H]2C#N)c1,-
CO[C@@H]1CN(C)C(=O)c2cc(NC(=O)c3ccc(Oc4ccccc4)cc3)ccc2OC[C@@H](C)NC[C@H]1C,-14
Cc1cccc(-c2ccc([C@H]3[C@@H](CO)N4C(=O)CN(C(=O)c5ccc6c(c5)OCO6)C[C@@H]34)cc2)c1,-3.1
CN(C)CC(=O)N1CC(=O)N2[C@H](CO)[C@@H](c3ccc(-c4ccc(C(=O)N(C)C)cc4)cc3)[C@H]2C1,-
C/C=C/c1ccc(C2[C@@H]3CN(Cc4cccc(OC)c4)C[C@H]2N3)cc1 (stereo not given in full),-
COCC#Cc1ccc([C@H]2[C@@H](CO)N3C(=O)CN(C(=O)C4CCCCC4)C[C@@H]23)cc1,-
O=C(Nc1cccc(F)c1)N1CC(=O)N2[C@@H](CO)[C@H](c3ccc(-c4cccc(F)c4)cc3)[C@@H]2C1,-
Cc1ccccc1-c1ccc(C2[C@@H]3CN(S(=O)(=O)Cc4ccccc4)C[C@H]2N3)cc1 (stereo not given in full),-
COc1cccc(NC(=O)Nc2ccc3c(c2)C(=O)N(C)C[C@H](OC)[C@H](C)CN(CC2CC2)[C@H](C)CO3)c1,-
COc1ccc(C#Cc2ccc([C@H]3[C@H]4CN(Cc5ccncc5)CCCCN4[C@H]3CO)cc2)cc1,-
CCC(=O)N1CCCCN2[C@H](C1)[C@H](c1ccc(C#Cc3ccccc3F)cc1)[C@@H]2CO,-4.6
C/C=C/c1ccc([C@H]2[C@H](CO)N(C(C)=O)[C@H]2CN(CC)C(=O)CN(C)C)cc1,-
CCS(=O)(=O)N1CC2(C1)[C@@H](c1ccccc1)[C@H](CO)N2Cc1ccccn1,-
SMILES,IDE exosite inh
CN1C(=O)c2cc(NC(=O)c3ccc(C(F)(F)F)cc3)ccc2OC[C@@H]2O[C@H](CC(=O)NCc3ccc4c(c3)OCO4)CC[C@@H]21,-
O=C(NC1CCCC1)N1CC(=O)N2[C@@H](CO)[C@H](c3ccc(/C=C/c4ccccc4)cc3)[C@@H]2C1,-6.5
CCC(=O)N1CCCCN2[C@@H](CO)[C@@H](c3ccc(C#Cc4ccccc4)cc3)[C@@H]2C1,-7.7
CN1CCCCN2[C@H](CO)[C@@H](c3ccc(/C=C/c4ccccc4)cc3)[C@H]2C1,-5.4
CCN(C[C@@H]1N[C@@H](CO)[C@H]1c1ccc(C2=CCCC2)cc1)C(=O)c1ccncc1,-
COCC(=O)N1CC2(C1)CN(C(=O)NC1CCCC1)[C@H](CO)c1c2c2ccc(OC)cc2n1C,-
O=C(c1cccc(F)c1)N1CCCCN2[C@H](CO)[C@@H](c3ccc(/C=C/c4ccccc4)cc3)[C@@H]2C1,-
O=C(NC1CCCC1)N1CC(=O)N2[C@H](CO)[C@H](c3ccc(-c4ccncc4)cc3)[C@@H]2C1,-
CCS(=O)(=O)N1CCCCN2[C@@H](CO)[C@@H](c3ccc(C#Cc4ccccc4OC)cc3)[C@@H]2C1,-19.7
CN1CCN(C(=O)C[C@H]2CC[C@H]3[C@H](COc4ccc(NC(=O)C5CCOCC5)cc4C(=O)N3C)O2)CC1,-
C[C@@H]1CN([C@H](C)CO)C(=O)CCCn2nncc2CO[C@@H]1CN(C)CC1CCCCC1,-
CCCC#Cc1ccc([C@H]2[C@H]3CN(C(=O)Cc4cccnc4)CC(=O)N3[C@H]2CO)cc1,-
O=C(CCN1CCCCC1)N[C@@H]1CC[C@@H](CCn2cc(-c3cccc(F)c3)nn2)O[C@H]1CO,-
C[C@H]1CN([C@@H](C)CO)C(=O)c2cc(-c3ccncc3)cnc2O[C@H]1CN(C)C(=O)CN1CCOCC1,-
O=C(NC[C@H]1[C@H](c2ccccc2)[C@H](CO)N1C(=O)C1CC1)NC1CCCC1,-
CCC(=O)N1CCCCN2[C@@H](CO)[C@@H](c3ccc(-c4cccc(C#N)c4)cc3)[C@@H]2C1,-
Cc1ccccc1-c1ccc(C2[C@@H]3CN(S(=O)(=O)c4cn(C)cn4)C[C@H]2N3)cc1 (stereo not given in full),-5.27
CCCNC(=O)N1[C@@H](CO)[C@@H](c2ccccc2)C12CN(C(=O)C1CCCCC1)C2,-
Cc1ccc(S(=O)(=O)N2[C@@H]3CNC[C@H]2C3c2ccc(-c3ccc(C#N)cc3)cc2)cc1 (stereo not given in full),-
Cc1cccc(-c2ccc([C@H]3[C@H]4CN(C(=O)Cc5ccccn5)CC(=O)N4[C@H]3CO)cc2)c1,-4.5
CCCC(=O)Nc1ccc2c(c1)OC[C@@H](C)N(CC1CCOCC1)C[C@H](C)[C@@H](OC)CN(C)C2=O,-
CS(=O)(=O)N1CC(=O)N2[C@H](C1)[C@H](c1ccc(C#Cc3ccc(F)cc3)cc1)[C@@H]2CO,-
O=C(c1cccc(F)c1)N1CCCCN2[C@H](CO)[C@H](c3ccc(-c4cccnc4)cc3)[C@H]2C1,-
COc1cccc(NC(=O)Nc2ccc3c(c2)C(=O)N(C)C[C@@H](OC)[C@H](C)CN[C@@H](C)CO3)c1,-
COc1ccc(-c2ccc([C@@H]3[C@@H](CO)N4C(=O)CN(C(=O)c5ccc6c(c5)OCO6)C[C@H]34)cc2)cc1,-
SMILES,IDE exosite inh
CN(C)C(=O)c1cccc(-c2ccc([C@H]3[C@@H](CO)N4C(=O)CN(C(=O)CC5CC5)C[C@@H]34)cc2)c1,-
O=C(Nc1ccccc1F)N1CCCCN2[C@H](CO)[C@@H](c3ccc(C#Cc4cccnc4)cc3)[C@@H]2C1,-
Cc1ccc(S(=O)(=O)N2C[C@@H]3N[C@H](C2)C3c2ccc(-c3ccc(C(=O)N(C)C)cc3)cc2)cc1 (stereo not given in full),-
O=C(CN1CCOCC1)N1CCCCN2[C@H](C1)[C@@H](c1ccc(/C=C/c3ccccc3)cc1)[C@@H]2CO,-4.6
O=C(c1cccc(F)c1)N1CC(=O)N2[C@H](C1)[C@@H](c1ccc(-c3ccccc3F)cc1)[C@@H]2CO,-3.92
N#C[C@@H]1[C@H](c2ccc(C#Cc3ccc(F)cc3)cc2)[C@@H](CO)N1c1nc(-c2ccccc2)cs1,-

# Screening results as filed in PubChem.
